# Reference: PubChem BioAssay (NCI)
# This is part of a sample that, as a whole, favours compounds with a hit. Of some 83,000 tested, about 20% had one in any assay.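 For each line, cells grew in 96-well plates with the test compound present at a single concentration for 48 hours.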 Calls of active or inactive are those of the source.
# Test system: COLO 205 colon
# Experiment: NCI-60 one-dose screen, 48 h (100 = growth as untreated, 0 = no growth, -100 = all killed)
# Conditions: 10 µM unless noted
# Description: Cells are grown in 96 well plates and exposed to the test compound for 48 hours. Compounds are tested at a single concentration, which is 10^-5 M for most compounds. The reported endpoint is percent growth (GI% or GIPRCNT), where numbers from 0 - 100% represent growth inhibition, and numbers from -100% - 0 represent cell death. For example, a value of 40 represents 60% growth inhibition. A value of 0 means no net growth occurred over the course of the experiment. A value of -40 indicates 40% of cells at the beginning of the experiment died by the end of the experiment. A value of -100 means all cells are dead at the end of the experiment.
# NCI-60 Human Tumor Cell Lines Screen was performed using the standard one-dose NCI protocol, which is described in more detail at https://dtp.cancer.gov/discovery_development/nci-60/default.htm.
# Compounds with GIPRCNT values below 10 were considered active. Activity score was based on GIPRCNT using the following formula: […]
# Score is 0 for GIPRCNT values of 100 or above, 50 for GIPRCNT values of 0, and 100 for GIPRCNT values of -100.
row,Structure (SMILES),growth
1,Cc1ccc(C(C)C)cc1NC(=O)Nc1ccc([N+](=O)[O-])cc1,-35.4% (active)
2,COc1ccc(-c2nn(-c3ccccc3)cc2/C=C2\SC(=S)N(CCc3ccc(O)cc3)C2=O)cc1,108% (inactive)
3,O=C(Nc1ncc([N+](=O)[O-])s1)c1cccc([N+](=O)[O-])c1,77% (inactive)
4,CC(C)(C)c1cc(O)c(O)c(C(C)(C)C)c1,64.9% (inactive)
5,CC(c1cc(Cl)ccc1O)c1cc(Cl)ccc1O,41.2% (inactive)
6,N#Cc1ccc(NC(=O)Nc2ccc(Oc3ccc(NC(=O)Nc4ccc(C#N)cc4)cc3)cc2)cc1,-0.221% (active)
7,COc1cc(C2CC(=O)Nc3c2cc(Br)c2ccccc32)cc(Br)c1OC (stereo not given),37.1% (inactive)
8,O=C(CCc1nnc(Cn2cncn2)o1)c1nc2ccccc2[nH]1,124% (inactive)
9,CCOC(=O)C1=C(C)N2C(=NC3=C(CCC/C3=C\c3ccc(Cl)cc3)C2c2ccc(Cl)cc2)S1 (stereo not given),8.78% (active)
10,CN=C(NC)N/N=C(C)\C=N\NC(=NC)NC,102% (inactive)
11,COc1ccc(-c2cc(Cc3cccs3)c(=O)n(Cn3ccc4ccccc43)n2)cc1,110% (inactive)
12,CCOC(=O)C1=C(COCCN)NC(C)=C(C(=O)OC)C1c1ccccc1Cl (stereo not given),-51.9% (active)
13,CCCc1cccc(CCC)c1O,116% (inactive)
14,OC(c1cc(C(F)(F)F)nc2c(C(F)(F)F)cccc12)C1CCCCN1 (stereo not given),29.3% (inactive)
15,CCN(CC)CCCNCCCNc1cc(OC)cc2cccnc12,24.6% (inactive)
16,CN(C)c1ccc(/C=C(\C#N)c2nc3ccccc3c(=O)[nH]2)cc1,111% (inactive)
17,COc1ccc(Nc2ccnc(NCCCNc3ccnc4cc(Cl)ccc34)n2)cc1,-65% (active)
18,O=[N+]([O-])c1ccc(N/N=C/c2c(O)ccc3ccccc23)nc1,73.1% (inactive)
19,CCCn1cnc2c1c(=O)n(CCCCC(C)=O)c(=O)n2C,104% (inactive)
20,O=C(Nc1ccc(Nc2ccncc2)cc1)c1ccc(Nc2ccnc3ccc([N+](=O)[O-])cc23)cc1[N+](=O)[O-],122% (inactive)

row,Structure (SMILES),growth
1,COc1ccc(C2CC(c3ccc(OC)c(OC)c3)=NN2C(=O)c2cc(OC)c(OC)c(OC)c2)cc1 (stereo not given),8.03% (active)
2,O=C(CN1CCCCC1)Sc1nnc2sc3ccccc3n12,121% (inactive)
3,Nc1c2ccccc2nc2ccccc12 (tested in a mixture with another compound),2.36% (active)
4,O=C1C[C@@H]2/C(=C(O)\C=C\c3ccccc3)C(=O)C=C[C@@H]2O1,-73.4% (active)
5,NCCCc1nnc(CCC(=O)c2nc3ccccc3[nH]2)o1,111% (inactive)
6,CN1C(=O)/C(=C/c2nc(-c3cccc(F)c3)n3ccccc23)c2ccccc21,93% (inactive)
7,c1ccc2cc(C[n+]3ccn(CCCCCCCn4cc[n+](Cc5ccc6ccccc6c5)c4)c3)ccc2c1,20% (inactive)
8,NC(=O)NN=C(C1CC1)C1CC1,105% (inactive)
9,N=c1ccn2c(n1)O[C@@H]1[C@@H](O)[C@H](CO)O[C@@H]12,49.3% (inactive)
10,Cc1ccc(NC(=O)Nc2ccc(-c3cccnc3)cc2N2CCC(CO)CC2)cc1,31.5% (inactive)
11,COC(=O)[C@]12CC[C@@H](C)[C@H](C)[C@@H]1C1=CC[C@@H]3[C@@]4(C)C[C@@H](OC(=O)c5ccco5)[C@H](O)[C@@](C)(CO)[C@@H]4[C@H](O)C[C@@]3(C)[C@]1(C)CC2,-93.3% (active)
12,O=C(/C(=C/c1ccc([N+](=O)[O-])cc1)c1ccccc1)c1ccccc1,87.6% (inactive)
13,Cc1nc2cc(NC(=O)CN3CCN(CCN4C(=O)c5cccc6cccc(c56)C4=O)CC3)ccc2s1,47.1% (inactive)
14,C[C@@H]1CC[C@H]2[C@@H](C)C(O)O[C@@H]3O[C@]4(C)CC[C@@H]1[C@]32OO4 (stereo not given in full),6.72% (active)
15,O=C(Nc1nc(-c2ccc(Cl)cc2)cs1)c1cc(O)c(O)c(O)c1,77.6% (inactive)
16,Cc1cc(NC(=O)Nc2cccc3ccccc23)no1,154% (inactive)
17,COC(=O)[C@]1(CCSC)N[C@H](c2cn(-c3ccccc3)nc2C)[C@@H]2C(=O)N(c3ccc(C)cc3)C(=O)[C@@H]21,113% (inactive)
18,O=C(Nc1ccc(OCc2nnc(-c3ccccc3)o2)c(F)c1)Nc1ccc(Cl)c(C(F)(F)F)c1,-46.3% (active)
19,Nc1nc(SCc2ccccc2Cl)c(-c2ccccc2)c(SCc2ccccc2Cl)n1,95% (inactive)
20,O=C1C2C3C=CC(O3)C2C(=O)N1Nc1ccccc1 (stereo not given),124% (inactive)
